This note sets out measurements from PubChem BioAssay AID1626 (SRMLSC, 2009).

Screen size: about 220,000 compounds; about 2,000 (0.91%) were called active. About 2% were inconclusive and are not listed. No stated cut-off is given here; in the data, inconclusive means inhibition above about 80% without an active follow-up result; inactive means below that; test concentration not stated here. Not all results are given here. Measured potencies and affinities stand elsewhere.

This assay can be described thus: M. tuberculosis H37Rv growth inhibitors, H37Rv strain (AID 1626).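 Further: bacteria incubated seven days before Alamar blue readout; 0% = bacteria only wells and 100% = bacteria with antibiotic wells.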 As to conditions: hits give high values, concentration not given here.
Consider `COc1ccccc1C(=O)C1CCCN(C(=O)CCC(=O)c2ccccc2)C1` (stereo not given), for which the inhibition was 4.79% (inactive).
Regarding `O=C(CNc1cccc2ccccc12)N/N=C/C=C/c1ccco1`, the inhibition was -2.95% (inactive).
With `CCOC(=O)c1c(C)n(-c2ccc(C)cc2)c2ccc(OCC(O)CNCC3CCCO3)cc12` (stereo not given) the figure was 0.55% (inactive).
With `CCOC(=O)c1c(C)n(-c2ccc(C)cc2)c2ccc(OCC(O)CN3CCN(C)CC3)cc12` (stereo not given) the figure was -2.8% (inactive); with `Cc1cccc(N(C(=O)C(F)(F)F)C(C(=O)NC2CCCCC2)c2cccs2)c1` (stereo not given), -0.05% (inactive).
`O=C(/C=C/c1cccs1)Nc1nc(-c2ccccc2)cs1`: the inhibition is -0.14% (inactive).
Take `O=C(/C=C/c1cccs1)Nc1nccs1`: the inhibition is -4.27% (inactive).
As for `Cc1cccc(NC(=O)/C=C/c2cccs2)n1`, the figure is -10.1% (inactive); as for `Cc1ccc(-c2csc(NC(=O)/C=C/c3cccs3)n2)cc1C`, 51.8% (inactive); as for `Cn1nc(C(=O)Nc2sccc2C(N)=O)ccc1=O`, -1.96% (inactive).
For the molecule `COc1ccc2oc(=O)c(C(=O)N3CCN(c4ccccc4C)CC3)cc2c1`, the inhibition is -3.36% (inactive).
Regarding `N#C/C(=C\c1sc(N2CCOCC2)nc1-c1ccccc1)C(=O)Nc1cccc2ccccc12`, the inhibition is 49.2% (inactive).
Consider `O=C(N/N=C/c1sc(N2CCOCC2)nc1-c1ccccc1)c1ccccc1F`, for which the inhibition was -7.96% (inactive).
With `COC(=O)c1ccc(-n2nnnc2SCc2nn[nH]n2)cc1`, the inhibition is -5.62% (inactive).
As for `Cn1c(N)c(C(=O)CSc2ncn[nH]2)c(=O)n(C)c1=O`, the inhibition is -13.1% (inactive).
As for `COc1ccc(Nc2c3c(nc4c(-c5ccccc5)c(C)nn24)CCC3)cc1`, the figure is 13.4% (inactive); as for `Cc1nn2c(Nc3ccccc3)c3c(nc2c1-c1ccccc1)CCC3`, 7.77% (inactive); as for `Cc1nn2c(NCCN(C)C)c3c(nc2c1-c1ccccc1)CCC3`, -3.03% (inactive).
With `Cc1nn2c(NCCCN(C)C)c3c(nc2c1-c1ccccc1)CCCC3` the figure was 10.8% (inactive); with `COc1ccc(C(C)=O)cc1CSc1nnc(-c2ccncc2)n1C`, -2.28% (inactive); with `Cn1c(-c2csc(-c3cccc(C(F)(F)F)c3)n2)n[nH]c1=S`, 3.67% (inactive).
`Cc1ccc(C(=O)NCCSC2CCCCC2)cc1S(=O)(=O)Nc1ccccc1`: the inhibition is -1.4% (inactive).
For `O=C(NCc1cccnc1)C(C(=O)c1ccc(F)cc1)n1ccccc1=O` (stereo not given), the inhibition was -8.48% (inactive).
Turning to `CCC(=O)NCCc1nc2ccccc2n1CC(=O)c1ccccc1`, the inhibition was -2.01% (inactive).
As for `C=CCn1c(=O)c2ccccc2n2c(SCC(=O)c3ccccc3)nnc12`, the inhibition is 6.67% (inactive).
Consider `CCN(CC)CCOc1ccc(/C(=C(/Cl)c2ccccc2)c2ccccc2)cc1`, for which the inhibition was 41% (inactive).
For `CN(C)CCOc1ccc(/C(=C(/CCCl)c2ccccc2)c2ccccc2)cc1`, the inhibition is 59.6% (inactive).
`CCCC(=O)Nc1ccc(C(=O)n2nnc3ccccc32)cc1`: the inhibition was -6.7% (inactive).
For the molecule `COc1ccccc1N1CCN(c2cc(=O)n(Cc3ccc(F)cc3)c(=O)[nH]2)CC1`, the inhibition was 12.4% (inactive).
Regarding `O=S(=O)(c1cccs1)N1CCN(c2ccc(O)cc2)CC1`, the inhibition is -12.2% (inactive).
Turning to `Cc1ccc(CN(Cc2ccco2)C(=S)NCC(=O)NC2CC2)cc1`, the inhibition is 5.98% (inactive).
With `CCc1nnc(NC(=O)c2ccc(OC)cc2)s1`, the inhibition was 2.91% (inactive).
In the case of `CCOC(=O)c1c(-c2ccccc2)csc1NC(=S)NC`, the inhibition was 18.6% (inactive).
Take `CCOc1ccccc1C(=O)Nc1nnc(CC)s1`: the inhibition was -4.9% (inactive).
In the case of `Cc1nc2ccc(NC(=O)c3ccc4ccccc4n3)cc2s1`, the inhibition was -4.06% (inactive).
With `CCc1nnc(NC(=O)c2cc(C)nc3ccccc23)s1` the figure was -1.08% (inactive); with `CCc1nnc(NS(=O)(=O)c2ccc(NC(=O)c3cc4ccccc4oc3=O)cc2)s1`, 61.4% (inactive); with `O=C(Nc1ccccc1)c1ccc2ccccc2n1`, 8.34% (inactive).
On to `Cc1sc(NC(=O)c2cc3ccccc3oc2=O)c(C(=O)OC(C)C)c1-c1ccccc1`, for which the inhibition was -5.1% (inactive).
As for `CN(C)CCCN(Cc1ccccc1)C(=S)Nc1ccc(OC(F)F)cc1`, the figure is 4.19% (inactive); as for `Cc1cc(C)n(-c2nc3ccccc3nc2Nc2ccc3c(c2)OCO3)n1`, 13.5% (inactive); as for `Cc1cccc(NC(=S)NCc2cccs2)c1C`, 9.19% (inactive).
Take `Cc1ccnc(NS(=O)(=O)c2ccc(Cl)nc2)c1`: the inhibition is -4.15% (inactive).
Turning to `CCNC(=S)/N=C(/Nc1ccc(OC)cc1)Nc1nc(C)cc(C)n1`, the inhibition is -8.72% (inactive).
For the molecule `CCc1nnc(NC(=O)c2c(OC)cccc2OC)s1`, the inhibition was -2.43% (inactive).
As to `CCC(CC)c1nnc(NC(=O)c2cc(-c3ccccc3)nc3ccccc23)s1`, the inhibition was 65.7% (inactive).
`CCC(CC)c1nnc(NC(=O)c2ccco2)s1`: the inhibition is -8.07% (inactive).
With `CCSc1nnc(NC(=O)c2cccc3ccccc23)s1` the figure was 3.82% (inactive); with `CCc1nnc(NC(=O)c2ccncc2)s1`, -7.55% (inactive); with `CCSc1nnc(NC(=O)c2ccccc2)s1`, 0.13% (inactive).
In the case of `O=C(CSC1=NCCN1)NC12CC3CC(CC(C3)C1)C2`, the inhibition was -6.99% (inactive).
Consider `CCN(CC)S(=O)(=O)c1cc([N+](=O)[O-])ccc1N=Nc1c(O)[nH]c2ccccc12`, for which the inhibition is 0.25% (inactive).
On to `COc1cccc(/C=N/NC(=S)Nc2cccnc2)c1`, for which the inhibition was 3.92% (inactive).
As for `Cc1nnc(SCC(=O)N2CCC(Cc3ccccc3)CC2)n(N)c1=O`, the figure is 7% (inactive); as for `COc1ccc(C2Nc3ccccc3C(=O)N2NC(=O)c2ccccc2)cc1OC` (stereo not given), 2.58% (inactive); as for `COc1cccc(NC(=O)CN(C)CC(=O)Nc2ccc(Cl)cc2[N+](=O)[O-])c1`, 7.39% (inactive).
On to `Cc1cc(NCCCn2ccnc2)n2nc(-c3ccc(F)cc3)cc2n1`, for which the inhibition is -4.87% (inactive).
As for `Cc1cc(NCCN2CCOCC2)n2nc(C)c(-c3ccc(Cl)cc3)c2n1`, the figure is 17.9% (inactive); as for `Cc1cccc(-c2cc3nc(C)cc(NCCCn4ccnc4)n3n2)c1`, 5.02% (inactive); as for `Cc1cccc(-c2cc3nc(C)cc(NCCCN(C)C)n3n2)c1`, -0.01% (inactive).
With `COCCNc1cc(C)nc2cc(-c3ccc(C)cc3)nn12` the figure was -4.32% (inactive); with `Cc1cc(NCCCn2ccnc2)n2nc(C)c(-c3ccccc3)c2n1`, -2.71% (inactive).
For `CCC(=O)Nc1ccccc1C(=O)OCc1ccc(C(=O)c2ccccc2)cc1`, the inhibition was 27.4% (inactive).
On to `Nn1c(SCC(=O)N2CCOCC2)nnc1C1CC1`, for which the inhibition is -3.01% (inactive).
With `CCOC(=O)c1cc(N)cc([N+](=O)[O-])c1` the figure was 5.48% (inactive); with `Cc1cccc(C)c1NC(=S)N1CCCN(C)CC1`, -1.16% (inactive); with `CCC(CC)C(=O)N1CCCC(c2nc(-c3cccs3)no2)C1` (stereo not given), 10% (inactive).
As for `CC1(OC(=O)CCc2ccccc2)C(=O)C=C2C=C3CCCN3C=C2C1=O` (stereo not given), the inhibition was 6.27% (inactive).
On to `C/C(Cl)=C/Cn1c(SCC(C)C)nc2c1c(=O)[nH]c(=O)n2C`, for which the inhibition is 3.03% (inactive).
As to `COc1cccc(NC(=O)N2CCOCC2)c1`, the inhibition was -7.85% (inactive).
`O=C(Oc1ccc(-c2cnc3ccccc3n2)cc1)c1cc([N+](=O)[O-])ccc1Cl`: the inhibition was 71.7% (inactive).
Take `O=C(Oc1ccc(-c2cnc3ccccc3n2)cc1)c1cccc([N+](=O)[O-])c1`: the inhibition was 24% (inactive).
As for `O=C(Oc1ccc(-c2cnc3ccccc3n2)cc1)c1ccco1`, the inhibition is 7.39% (inactive).
On to `O=C(Nc1cccc(-c2cnc3ccccc3n2)c1)c1ccco1`, for which the inhibition was -2.67% (inactive).
As for `COc1ccc(OC)c(-c2cc(C(=O)Nc3c(C)nn(Cc4ccccc4C)c3C)no2)c1`, the figure is 72.8% (inactive); as for `Cc1ccccc1NC(=O)CN1C(=S)NC(C)(C)CC1C` (stereo not given), 2.34% (inactive); as for `CSc1nnnn1-c1ccc(Cl)cc1`, -2.8% (inactive).
Take `Cc1sc2ncnc(Sc3nnnn3-c3ccc(Cl)cc3)c2c1C`: the inhibition was -0.98% (inactive).
As to `Cc1ccc(-n2cccc2C(=O)NS(=O)(=O)c2ccc(C)cc2)cc1`, the inhibition is -6.02% (inactive).
With `CCc1ccc(OCC(=O)O/N=C(\N)c2ccccn2)cc1`, the inhibition was 8.77% (inactive).
Consider `O=C(CSc1nc(-c2ccccc2)c(-c2ccccc2)[nH]1)NCC1CCCO1` (stereo not given), for which the inhibition was -3.58% (inactive).
With `N#CC1=C(S)N(c2ccccc2)C(c2ccc(-c3cccc(Cl)c3)o2)NC1=O` (stereo not given) the figure was 4.44% (inactive); with `N#CC1=C(S)N(c2ccccc2)C(c2ccc(-c3cc(Cl)ccc3Cl)o2)NC1=O` (stereo not given), 9.36% (inactive); with `C/C=C/c1ccc(OCCCCNCc2ccco2)c(OC)c1`, -4.41% (inactive).
`CCCN(CCC)C(=O)CC(c1ccccc1)c1ccc(C)cc1O` (stereo not given): the inhibition is 2.31% (inactive).
Turning to `CCN(CC(=O)NCCC1=CCCCC1)S(=O)(=O)c1ccccc1`, the inhibition is -1.16% (inactive).
On to `COc1cccc(N2CCN(C(=O)c3ccc4nc(N5CCCCC5)sc4c3)CC2)c1`, for which the inhibition was 5.19% (inactive).
For `CCOC(=O)N1CCN(C(=O)c2ccc3nc(N4CCCCC4)sc3c2)CC1`, the inhibition is -6.19% (inactive).
Take `CSCCNC(=O)c1cccc(Cl)c1`: the inhibition was 3.62% (inactive).
Regarding `Cn1c(=O)c2c(nc(CN3CCOCC3)n2CC(=O)c2ccccc2)n(C)c1=O`, the inhibition was -10.9% (inactive).
As for `CN1CCN(c2ncnc3c2c(-c2ccccc2)cn3-c2ccc(F)cc2)CC1`, the inhibition was 5.53% (inactive).
As to `Cc1scc(C(=O)N/N=C/c2ccc(OCC(C)C)cc2)c1C`, the inhibition is 6.9% (inactive).
Consider `COc1ccc(/C=C/c2ccncc2)cc1`, for which the inhibition was -1.37% (inactive).
With `Cc1ccc(-c2cc(-c3ccc(C)cc3)[n+](C)o2)cc1`, the inhibition was -0.95% (inactive).
As for `COc1cccc(NC(=O)Cn2c(CCC(=O)O)ccc2-c2cccs2)c1`, the inhibition was -0.82% (inactive).
For `Cc1ccccc1NC(=O)c1ccc(CSc2ncccn2)cc1`, the inhibition is 5.28% (inactive).
As for `CS(=O)(=O)c1ccc(C(=O)NCc2ccc(F)cc2)cc1`, the figure is -6.92% (inactive); as for `O=C(NCc1ccc(F)cc1)c1ccc(N2CCc3ccccc32)c([N+](=O)[O-])c1`, 13.9% (inactive).
On to `CCn1cc(CNC(=O)c2cccc([N+](=O)[O-])c2)cn1`, for which the inhibition was -9.32% (inactive).
With `CCn1cc(CNC(=O)c2ccc(C)s2)cn1`, the inhibition was -1.4% (inactive).
